Assay in all cases: NCI-60 one-dose screen, 48 h (100 = growth as untreated, 0 = no growth, -100 = all killed)
Holding throughout (conditions): 10 µM unless noted

Test [1] has as its system NCI-H23 lung.
For test [2], the system named is NCI-H226 lung.
In test [3] the test system is NCI-H322M lung.
Test [4] has as its system HOP-62 NSCLC.
Test [5] deals with NCI-H460 lung.
Test [6] relates to HOP-92 NSCLC.
Test [7] has as its system NCI-H522 lung.
In test [8] the test system is A549/ATCC NSCLC.
Test [9] relates to 786-0 renal.
Test [10] concerns COLO 205 colon.

About 83,000 compounds went through this panel and 20% of them were active in at least one assay; those are over-represented in the sample as a whole.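 Growth was measured after 48 h exposure to one concentration of compound in 96-well plates. Values under 10 count as active.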 A number with no mark means an inactive call. Activity calls are given as the source filed them.

As for `O[C@H](CN1CC1)[C@@H](O)CN1CC1`, the growth was 65.8% in test [1]; 79.7% in test [2]; 103% in [3]; 61.8% in test [4]; 15.5% in test [5]; 87% in test [6]. For the same compound, the growth in test [7] was 93.9%; in [8], 66.3%; in [9], 43.2%; in [10], 76.7%.
Turning to `CC(=O)O[C@H](C[C@H](C(C)C)N(C)C(=O)[C@@H](NC(=O)[C@H]1CCCCN1C)C(C)C)c1nc(C(=O)N[C@@H](Cc2ccccc2)C[C@H](C)C(=O)O)c(CCOCc2ccccc2)s1`, the growth is 24.3% in test [1]; -56.8% (active) in test [2]; 33.5% in test [3]; 29.6% in test [4]; 5.98% (active) in [5]; 5.5% (active) in [6]. Also, the growth in test [7] is -47.4% (active); in test [9], 7.14% (active); in [10], -42% (active).
As to `CCCC(C)C1(CC)C(=O)NC(=O)N(C)C1=O` (stereo not given), the growth in test [1] was 100%; in test [2] it was 85.5%; in test [3], 100%; in test [4] it was 85.1%; in test [5], 106%; in test [6] it was 92%. The growth in test [7] is 80.7%; in [9] it was 94.3%; in test [10] it was 99.6%.
In the case of `O=C1NC(=O)C(=Cc2ccc(OCCCCC3CCCCC3)c(Cl)c2)C(=O)N1`, the growth is 96.7% in [1]; 102% in [2]; 105% in test [3]; 89.7% in [4]; 93.8% in [5]; 87.4% in [6]. The growth in test [7] was 81.1%; in test [9], 88.2%; in test [10], 112%.
For the compound `O=C([O][Hg][CH2]C1OCCOC1[CH2][Hg][O]C(=O)c1ccccc1)c1ccccc1` (stereo not given), the growth is 46.7% in test [1]; 118% in test [2]; 116% in test [3]; 98.6% in test [4]; 117% in test [5]; -88.3% (active) in [6]. For the same compound, the growth was -64.1% (active) in [7], 101% in [8], 79.4% in test [9] and -64.7% (active) in test [10].
Regarding `CN(C)C1C(=O)C(C(N)=O)=C(O)C2(O)C(=O)C3=C(O)c4c(O)cccc4C(C)(O)C3CC12.[Cl][Sb]([Cl])[Cl]` (stereo not given), the growth in [1] was 46.1%; in test [2], 86.6%; in [3], 46.3%; in test [4], 45.8%; in test [5], 4.47% (active); in [6], -5.57% (active). Also, the growth in test [7] was 4.59% (active); in test [9], 26.6%; in test [10], 96.5%.
Consider `O=C(N/N=C\c1ccc(N(CCCl)CCCl)cc1)c1cccc([N+](=O)[O-])c1`, for which the growth was 87.7% in test [1]; 46.6% in [2]; 121% in test [3]; -2.12% (active) in test [4]; 69.1% in [5]; 92.4% in test [6]. The growth in test [7] was 107%; in [9] it was 96.7%; in [10], 102%.
On to `COC1CC2c3ccccc3C1C(C)=[N+]2C` (stereo not given), for which the growth in test [1] is 89.3%; in [2] it was 90.8%; in test [3] it was 99.5%; in test [4], 110%; in test [5], 106%; in [6] it was 98.7%. The growth in test [7] was 79.8%; in test [9], 98.9%; in test [10], 120%.
Take `Cc1cc(N(CCCl)CCCl)ccc1C=Nc1ccc(-c2csc(Cc3ccccc3)n2)cc1`: the growth in test [1] was 59.1%; in test [2], 54.6%; in test [3] it was 76.6%; in test [4], 65.1%; in test [5], 25.5%; in test [6], 47.5%. For the same compound, the growth in test [7] was 69.7%; in test [8] it was 50.7%; in [9], 50.8%; in test [10], 74.1%.
For the compound `CCN1C(=O)C(=C/C=C/c2ccccc2)C(=O)N(CC)C1=O`, the growth in test [1] is 95.5%; in test [2], 94.5%; in test [3], 104%; in [4] it was 97.8%; in [5] it was 77.8%; in [6], 116%. Further, the growth in test [7] is 73.3%; in [9], 106%; in test [10] it was 93.8%.
For `CC(C)COC(C[N+](=O)[O-])C(Cl)(Cl)Cl` (stereo not given), the growth was 105% in test [1]; 107% in test [2]; 106% in test [3]; 111% in test [4]; 108% in test [5]; 102% in test [6]. Further, the growth was 98.6% in test [7], 112% in test [9] and 102% in test [10].
Take `Clc1ccc2nnnn2n1`: the growth is 54.4% in test [1]; 66.6% in test [2]; 85.2% in test [3]; 55.7% in test [4]; 20.7% in test [5]; -3.54% (active) in [6]. Also, the figures for the growth in [7], in [9] and in test [10] were 13.2%, 23% and -77.3% (active), respectively.
Consider `Cc1ccc(S(=O)(=O)F)cc1C(=O)O`, for which the growth in test [1] is 96.5%; in test [2], 95.8%; in test [3], 77.6%; in [4] it was 97.7%; in test [5] it was 111%; in [6], 118%. Further, the growth is 85.8% in test [7], 98.3% in test [8] and 103% in [10].

The values are drawn from PubChem BioAssay (NCI).
